In the library only some 1.2% were active in any assay of this set; here they are far more common.
RGS16-Gao HTS – regulators of human RGS16-Galphao interaction; hit rate 0.38% among 220,000; binding response (% of control), % at 10 µM; AID 1441; bead-based flow cytometry RGS16-Galphao binding, fluorescence; actives lie on both sides;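 also: Galphao activated by GDP with aluminum fluoride before binding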
Target sequence (O15492 whole entry, looked up): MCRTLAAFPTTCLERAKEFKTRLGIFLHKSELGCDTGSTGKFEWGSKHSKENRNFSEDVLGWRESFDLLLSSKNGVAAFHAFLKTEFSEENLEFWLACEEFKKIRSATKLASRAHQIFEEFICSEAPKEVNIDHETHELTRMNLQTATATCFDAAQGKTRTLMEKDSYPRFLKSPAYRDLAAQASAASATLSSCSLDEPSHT
Target sequence (P09471 whole entry, looked up): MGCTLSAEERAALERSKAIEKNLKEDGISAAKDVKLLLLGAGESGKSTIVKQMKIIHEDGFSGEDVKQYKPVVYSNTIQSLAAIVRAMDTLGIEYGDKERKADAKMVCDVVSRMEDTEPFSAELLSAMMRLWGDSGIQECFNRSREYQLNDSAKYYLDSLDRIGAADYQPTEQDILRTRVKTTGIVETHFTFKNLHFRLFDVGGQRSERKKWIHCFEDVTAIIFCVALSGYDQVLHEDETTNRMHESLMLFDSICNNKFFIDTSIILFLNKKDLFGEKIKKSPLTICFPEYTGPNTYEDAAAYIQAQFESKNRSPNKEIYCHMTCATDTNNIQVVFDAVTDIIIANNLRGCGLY
GSH bead fluor – GSH bead compound fluorescence profile; GSH beads flow cytometry, compound fluorescence 488/530 nm; hits give high values; fluorescence (KMESF) at 10 µM; hit rate 0.25% among 190,000; AID 1776; in the data active = fluorescence above about 89;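 also: glutathione beads carrying GST-tagged Bcl family fusion proteins plus one bare bead set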
Avidin bead fluor – avidin bead compound fluorescence profile | Avidin beads, compound fluorescence 488/530 nm, flow cytometry; hits give high values | fluorescence (KMESF) at 10 µM | hit rate 0.38% among 220,000; in the data active = fluorescence above about 47
RGS4-Gao reg – human RGS4-Galphao interaction regulation | binding response (% of control), % at 10 µM | P09471 | Multiplexed bead flow cytometry, RGS4-Galphao binding; actives lie on both sides | hit rate 0.33% among 220,000; in the data active = binding response below about 49% or above about 150%; inactive = in between;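 also: fluorescent Galphao activated with aluminum fluoride binding bead-coupled RGS4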
Target sequence (P09471 whole entry, looked up): as above
RGS8-Gao – human RGS8-Galphao interaction regulation | hit rate 0.34% among 220,000 | multiplexed bead flow cytometry, RGS8-Galphao binding; actives lie on both sides | AID 1423 | P09471 | response (percent of control binding), % at 10 µM; in the data active = response below about 60% or above about 140%; inactive = in between;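 also: Galphao activated as the GDP aluminium fluoride complex binding bead-coupled RGS8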
RGS7-Gao reg – regulators of human RGS7-Galphao interaction; P09471; binding response (% of control), % at 10 µM; hit rate 0.35% among 220,000; Multiplexed bead flow cytometry, RGS7-Galphao binding; actives lie on both sides; in the data active = binding response below about 49% or above about 150%; inconclusive = no clear call, values can overlap the other calls; inactive = in between;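 also: fluorescent Galphao held in activated GDP-AlF4 state binding bead-coupled RGS7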
RGS4-Gao HTS – RGS4-Galphao interaction regulator (human). shares compounds with RGS16-Gao HTS. multiplexed bead flow cytometry, RGS–Galpha-o binding. RGS4–Galpha-o binding response, % at 10 µM. hit rate 99% among 1,600;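 also: fluorescently labeled Galpha-o bound to GDP with aluminium fluoride binding biotinylated RGS beads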
Biotin-avidin – interferes with biotinylated probe binding to avidin beads. shares compounds with RGS16-Gao HTS. streptavidin beads, fluorescein-biotin binding, flow cytometry. inhibition, % at 10 µM. 1,700 tested, under 10 active. AID 1783;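 active = inhibition above 50%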;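 also: median green fluorescence of gated singlet beads compared with DMSO control wells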
RGS8-Gao single – RGS8-Galphao interaction regulation, single point confirmation; shares compounds with RGS16-Gao HTS; bead-based flow cytometry RGS8-Galphao binding, fluorescence; actives lie on both sides; binding response (% of control), % at 10 µM; hit rate 3% among 1,700; in the data active = binding response below about 72% or above about 130%; inactive = in between;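 also: Galphao activated as GDP AlF4 complex before binding bead RGS8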
RGS7-Gao single – confirmation of regulators of human RGS7-Galphao interaction. hit rate 7.8% among 1,700. shares compounds with RGS16-Gao HTS. response (percent of control binding), % at 10 µM. AID 1837. bead-based flow cytometry RGS7-Galphao binding; actives lie on both sides; in the data active = response below about 75% or above about 130%; inactive = in between;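 also: fluorescent Galphao activated with GDP and aluminum fluoride binding bead-coupled RGS7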
RGS16-Gao single – confirmation of regulators of human RGS16-Galphao interaction; shares compounds with RGS16-Gao HTS; bead-based flow cytometry, RGS16-Galphao binding; actives lie on both sides; response (% of control binding), % at 10 µM; hit rate 4% among 1,700; AID 1838; in the data active = response below about 74% or above about 130%; inactive = in between;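 also: Galphao activated as the GDP aluminium fluoride complex binding bead-coupled RGS16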
RGS4-Gao single – confirmation of regulators of human RGS4-Galphao interaction; shares compounds with RGS16-Gao HTS; RGS4-Galphao binding, multiplexed bead flow cytometry; actives lie on both sides; binding response (% of control), % at 10 µM; hit rate 4% among 1,700; AID 1840; in the data active = binding response below about 74% or above about 130%; inactive = in between
RGS19-Gao conf – RGS19-Galphao interaction regulation, single point confirmation; hit rate 5% among 1,700; bead-based flow cytometry RGS19-Galphao binding; actives lie on both sides; shares compounds with RGS16-Gao HTS; response (percent of control binding), % at 10 µM; in the data active = response below about 50% or above about 160%; inactive = in between
Each line names hits and unclear results; the compound was inactive in the other large screens (follow-up assays come after a bar, where shown); [ ] = another dose, or the depositor's remark. Unless noted, no rule for the calls is given here.

O=C(COC(=O)c1cc(S(=O)(=O)N2CCc3ccccc3C2)ccc1Cl)NCc1ccco1	none
CC(=O)CCC(=O)OCC(=O)c1ccc(C(F)(F)F)cc1	RGS7-Gao reg inconclusive (no result: GSH bead fluor)
O=C(Cc1ccc(Br)cc1)OCC(=O)c1ccc2c(c1)OCCO2	RGS4-Gao reg 47, RGS8-Gao 54, RGS7-Gao reg 42 | Biotin-avidin inactive | RGS8-Gao single inactive | RGS7-Gao single inactive | RGS16-Gao single inactive | RGS4-Gao single inactive | RGS19-Gao conf inactive
COc1ccc2[nH]c(=O)c(COC(=O)c3cccs3)cc2c1	RGS4-Gao reg 21, RGS8-Gao 22, RGS7-Gao reg 20 | Biotin-avidin inactive | RGS8-Gao single inactive | RGS7-Gao single inactive | RGS16-Gao single inactive | RGS4-Gao single inactive | RGS19-Gao conf inactive
O=c1c2ccccc2nc(-c2ccc(F)cc2)n1NCc1ccccc1O	none
Cc1onc(-c2ccccc2)c1C(=O)OCC(=O)NCc1ccc(F)cc1	RGS7-Gao reg inconclusive
O=c1c2ccccc2nc(/C=C/c2ccc(O)cc2)n1CCc1ccccc1	none
CCc1ccc(CCC(=O)Nc2nnc(C)s2)o1	none
O=C(/C=C/c1ccc2c(c1)OCO2)Nc1nc2ccc(F)cc2s1	RGS7-Gao reg inconclusive (no result: GSH bead fluor)
N#CCCN/N=C(/Cc1nc2ccccc2[nH]1)c1cccc(Cl)c1	RGS16-Gao HTS 224[activator], RGS4-Gao reg 247[activator], RGS8-Gao 169[activator], RGS7-Gao reg 198[activator] | Biotin-avidin inactive | RGS8-Gao single inactive | RGS7-Gao single inactive | RGS16-Gao single inactive | RGS4-Gao single inactive | RGS19-Gao conf inactive
COc1ccc2c(c1)C(C)=CC(C)(C)N2S(=O)(=O)c1ccc(Br)cc1	none
NCCCC[C@H]1CNC(=O)C(=O)N1CCC12CC3CC(CC(C3)C1)C2	RGS7-Gao reg inconclusive (no result: GSH bead fluor)
Cc1ccc(N=Cc2nc(-c3ccc(C)cc3)oc2O)cc1	none
OCCCN1CCN(CCCOc2ccccc2-c2ccccc2)CC1	RGS16-Gao HTS 179[activator] | RGS4-Gao HTS 107 | Biotin-avidin inactive | RGS8-Gao single inactive | RGS7-Gao single inactive | RGS16-Gao single inactive | RGS4-Gao single inactive | RGS19-Gao conf inactive
CCc1nnc(NC(=O)c2cc(S(=O)(=O)N3CCOCC3)ccc2N2CCCCC2)s1	RGS16-Gao HTS active[activator], Avidin bead fluor 897, RGS4-Gao reg active[activator], RGS8-Gao 393[activator], RGS7-Gao reg active[activator] | Biotin-avidin inactive | RGS8-Gao single inactive | RGS7-Gao single inactive | RGS16-Gao single inactive | RGS4-Gao single inactive | RGS19-Gao conf inactive
CCC(C)(C)c1nnc(NC(=O)c2cccc([N+](=O)[O-])c2)s1	RGS16-Gao HTS 20 | RGS4-Gao HTS 89 | Biotin-avidin inactive | RGS8-Gao single inactive | RGS7-Gao single inactive | RGS16-Gao single inactive | RGS4-Gao single inactive | RGS19-Gao conf inactive
CCOCCCNC(C(=O)Nc1ccc(OC)c(Cl)c1)c1ccccc1 (configuration not stated)	RGS7-Gao reg inconclusive
S=C(Nc1ccc2nsnc2c1)N1CCCCC1	RGS16-Gao HTS 2.5 | RGS4-Gao HTS 86
CN(C)C(=O)CSC1c2ccccc2C(=O)N1c1ccccc1 (configuration not stated)	RGS4-Gao reg 23, RGS8-Gao 9.1, RGS7-Gao reg 15 | Biotin-avidin inactive | RGS8-Gao single inactive | RGS7-Gao single inactive | RGS16-Gao single inactive | RGS4-Gao single inactive | RGS19-Gao conf inactive
COc1ccc(-n2nc(C(=O)NCC(=O)N3CCN(C)CC3)c3ccccc3c2=O)cc1OC	RGS8-Gao 142[activator] | RGS4-Gao HTS 108 | Biotin-avidin inactive | RGS8-Gao single inactive | RGS7-Gao single inactive | RGS16-Gao single inactive | RGS4-Gao single inactive | RGS19-Gao conf inactive
CC(C)N(NC(=O)c1cccc2ccccc12)C(C)C	RGS16-Gao HTS 175.0[activator], RGS8-Gao 150.8[activator] | RGS4-Gao HTS 143.7 | Biotin-avidin inactive | RGS8-Gao single inactive | RGS7-Gao single inactive | RGS16-Gao single inactive | RGS4-Gao single inactive | RGS19-Gao conf inactive
COCCCNC(=O)CCC(=O)NNc1nc2ccccc2c2nc(C)nn12	RGS7-Gao reg inconclusive
O=C(N1CCN(c2ccccc2)CC1)C12CC3CC(CC(C3)C1)C2	none
COc1ccc(-c2cc(C(F)(F)F)nc(SCC(=O)NCc3cnn(C)c3C)n2)cc1OC	none
O=S(=O)(NCCOc1ccccc1)c1ccc2ccccc2c1	RGS16-Gao HTS -1.5 | RGS4-Gao HTS 90
CCc1nc(SCC(=O)c2ccccc2)c2ccccc2n1	none
O=C1CCCC2=C1C(c1ccccc1O)C1=C(CCCC1=O)O2	RGS8-Gao 141.4[activator] | RGS4-Gao HTS 113.4 | Biotin-avidin inactive | RGS8-Gao single inactive | RGS7-Gao single inactive | RGS16-Gao single inactive | RGS4-Gao single inactive | RGS19-Gao conf inactive
COc1ccc2c(c1)C(C1C(=O)CCCC1=O)c1ccccc1O2 (configuration not stated)	none
COc1cccc(COc2cc3ccccc3nc2C)c1	none
O=C(O)c1cc(C(F)(F)F)nc2c(C(F)(F)F)cccc12	RGS7-Gao reg 174[activator] | RGS4-Gao HTS 143
O=C(CSc1ccccc1)Nc1cc(S(=O)(=O)N2CCOCC2)ccc1N1CCOCC1	RGS16-Gao HTS 13, RGS4-Gao reg 22, RGS8-Gao 15, RGS7-Gao reg inconclusive | Biotin-avidin inactive | RGS8-Gao single inactive | RGS7-Gao single inactive | RGS16-Gao single inactive | RGS4-Gao single inactive | RGS19-Gao conf inactive
Cc1ccc(SCC(=O)c2ccc(CC(=O)O)s2)cc1	RGS7-Gao reg inconclusive (no result: GSH bead fluor)

Compound activity: PubChem BioAssay, NMMLSC
